The record followed here is PubChem BioAssay AID1347076 (National Center for Advancing Translational Sciences (NCATS), 2019).

The whole screen tested about 400,000 compounds, of which about 13,000 (3.2%) were called active. Where a call stands in place of a potency, no number is given. Not shown: some 18% with an inconclusive outcome. This is one part of a sample in which actives are shown more often than they occur. Calls come from the whole dose curve; as a rule, active = well fitted cell-killing curve with a large enough effect; inconclusive = small, poorly fitted or top-dose-only effect, or effect the other way; inactive = flat fitted curve, though single readings scatter.
Potency is the fitted concentration of half-maximal effect.

The test in a line: qHTS assay for MDR1-selective chemotherapeutics: Primary screen using the drug-selected MDR subline cells KB-V1. Note: nearly all actives have a fitted effect of over 60% in size. As to conditions: KB-V1 MDR cells viability, CellTiter-Glo, 72 h; series mostly up to 46.1 µM. Put shortly:
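KB-V1 cells (P-gp-expressing MDR subline of KB-3-1) in phenol-red-free DMEM with 10% FBS were exposed to library compounds over a concentration series for 72 h at 37 degrees C. Viability read by CellTiter-Glo luminescence; concentration-effect curves fitted after normalization.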
As to `Cc1ccc2c(CN3CCN(S(=O)(=O)c4ccccc4C(F)(F)F)CC3)cc(=O)oc2c1`, the Potency entry was “inactive”. For `CCc1nc2ccc(C(=O)N3CCC(O)(Cc4ccccc4)CC3)cn2c1N(C)C(=O)Cc1ccccc1` the value was “inactive”; for `O=C1CC(c2ccccc2)CC2=C1C(c1ccco1)n1nc(C(F)(F)F)nc1N2` (stereo not given), “inactive”. For `CCOC(=O)c1c(NC(=O)CSc2nnc(CN3CCOCC3)n2C)sc2c1CCCC2` the value was 5.8 µM (active). Consider `NCCCNC(=S)NCCCN(Cc1ccc(Cl)cc1)c1ccc(Br)cn1`, for which the Potency entry was “inactive”. For `Nc1nc(N)c(N=O)c(N)n1` the value was “inactive”. For `O=C(NCc1cccs1)C1CCN(S(=O)(=O)c2ccc3c(c2)OCCO3)CC1` the value was “inactive”.

With `COc1cc(CNCCSc2nnnn2C)ccc1OCc1ccc(Cl)cc1Cl`, the Potency result is “inactive”.

Turning to `S=C(Nc1ccc(Br)cc1Cl)NC1CCN(Cc2ccccc2)CC1`, the Potency was 11.6 µM (active). `COc1ccc(CN2C(=O)C(CC(=O)NCc3cccc4ccccc34)CC(C(=O)N3CCOCC3)=C2C)cc1` (stereo not given): the Potency result was “inactive”. For `O=C(NCc1ccccc1)C1CCCN(S(=O)(=O)c2cccs2)C1` (stereo not given) the value was “inactive”; for `O=C(NCC(F)(F)F)c1ccc(S(=O)(=O)NCCc2ccc3c(c2)OCCO3)cc1`, “inactive”. Consider `Cc1ccc(S(=O)(=O)N(c2cccc(C)c2)C2CCS(=O)(=O)C2)cc1` (stereo not given), for which the Potency was 16.4 µM (active). For `COc1ccc2cc(C(=O)NCC3CCCO3)[nH]c2c1` (stereo not given) the value was “inactive”; for `Cc1ccc2nc(/C(C#N)=C/c3ccc(-c4ccc(C(=O)OC(C)C)cc4)o3)[nH]c2c1`, “inactive”; for `Cc1ccccc1-c1ccc(Nc2ccc(C(=O)N3CCOCC3)cc2)nn1`, 14.6 µM (active).

With `O=C(Nc1ncccc1O)c1ccc(S(=O)(=O)N2CCCC2)cc1`, the Potency entry was “inactive”. For `COc1cc(C(=O)OCCCN2CCOCC2)cc(OC)c1OC` the value was “inactive”; for `Cc1ccc(F)c(S(=O)(=O)NC(=O)C2(C)CCN2C(=O)c2ccco2)c1` (stereo not given), “inactive”.

Turning to `CCn1c(C)c(C)c2cc(C(=O)N3CCN(c4cccc(C)c4C)CC3)ccc21`, the Potency entry is “inactive”. Turning to `CCOC(=O)c1c(NC(=O)CSc2cn(CC)c3ccccc23)sc2c1CCC2`, the Potency result was “inactive”. For `Fc1ccc2c(c1)C(c1cccnc1)=NNC(c1cccs1)=N2` the value was 11.6 µM (active); for `CC(=O)NCCNC(=O)c1cc(-c2cccc3ccccc23)nc2ccccc12`, “inactive”; for `COC(=O)[C@]12CCCCC=C1N(Cc1ccc3c(c1)OCO3)C(=O)[C@H](CC(=O)N1CCOCC1)C2`, “inactive”. For the molecule `Cc1ccc(C)c(N2CCN(C(=O)CCCCn3c(=O)[nH]c4ccccc4c3=O)CC2)c1`, the Potency is 6.51 µM (active). For `O=C(CCc1nc2sc3c(c2c(=O)[nH]1)CCCC3)NCC(=O)Nc1ccccc1Br` the value was “inactive”; for `COc1ccc(Cl)cc1-c1cc(C(=O)Nc2cc(OC)c(OC)c(OC)c2)[nH]n1`, “inactive”; for `COCCCn1cc(CN2CC(N(C)C)CS2(=O)=O)nn1` (stereo not given), “inactive”. For `O=C(CCc1ccccc1)NCc1ccc2c(c1)CCN2C(=O)c1ccccc1` the value was “inactive”. As to `Cc1ccc2nc(-c3ccco3)c(Cc3cccc(Cl)c3)n2c1`, the Potency entry was “inactive”. For `COc1ccc(NC(=O)N(C)C[C@@H]2OCc3cn(nn3)CCCC(=O)N([C@H](C)CO)C[C@H]2C)c(OC)c1` the value was “inactive”; for `O=C(Nc1cccc2cccnc12)c1ccc2sc([C@H]3C[C@H](O)[C@@H](CO)O3)nc2c1`, “inactive”; for `CC1(C(=O)NS(=O)(=O)c2ccc(C#N)cc2)CCN1C(=O)c1ccc(C2CCCCC2)cc1` (stereo not given), “inactive”. With `Cc1cc(C(=O)NNC(=O)c2ccccc2O)c(C)o1`, the Potency result is “inactive”. Consider `Nc1ncnc2c1ncn2[C@@H]1O[C@H](C(=O)N2CCSC2)[C@@H](O)[C@H]1O`, for which the Potency entry is “inactive”.

For `Cc1ccc2c(c1)c1c(c(=O)n(-c3ccccc3)c(=O)n1CC(=O)c1ccc(Cl)cc1)n2C`, the Potency result was “inactive”. For `O=C(NC1CCCCCCC1)c1cccs1` the value was “inactive”; for `CCCc1nc2c3ccccc3ccn2c1Cc1ccccc1C(F)(F)F`, “inactive”. For `CC1Cc2ccccc2N1C(=O)CSc1nc2ccccc2o1` (stereo not given) the value was 14.6 µM (active); for `CCCCn1nnnc1C(c1cc2ccccc2o1)N(C)Cc1ccc(Cl)c(Cl)c1` (stereo not given), “inactive”; for `Brc1ccc2ncnc(NCc3cccnc3)c2c1`, “inactive”. As to `CNCC(O)CN1CCN(c2ccccc2OC)CC1` (stereo not given), the Potency entry was “inactive”. For `COc1cccc(OCCOc2cccc(/C=N/n3cnnc3)c2)c1` the value was 18.4 µM (active); for `Oc1c(Cl)cc(Cl)c(Cl)c1Cc1c(O)c(Cl)cc(Cl)c1Cl`, 5.17 µM (active); for `CCc1nc2c(OCCOc3ccccc3)cccn2c1N(C)C(=O)c1ccc(OC)cc1`, “inactive”. For `CSc1ccccc1C(=O)NCc1ccccc1` the value was “inactive”. As for `COc1ccc(C)cc1-n1nnnc1SCc1nc2ccccc2c(=O)[nH]1`, the Potency was 5.17 µM (active). As for `O=C(NCC1CCCO1)c1cc2c([nH]c3ccccc32)c(-c2ccc(F)cc2)n1` (stereo not given), the Potency was 11.6 µM (active). As to `COc1ccc(C(=O)OCC(=O)Nc2cc(C)on2)cc1F`, the Potency result was “inactive”. For `O=C(N/N=C\c1ccc(Br)cc1)c1ccc(Cn2cccn2)o1` the value was 11.6 µM (active); for `C/C(COc1ccccc1)=N\NC(=O)c1nnn(-c2nonc2N)c1-c1ccc(C)cc1`, “inactive”; for `CCC(=O)Nc1sc(C(=O)Nc2ccccc2)c(C)c1C(=O)OC`, “inactive”.

For the molecule `CC(Oc1ccc(Br)cc1)C(=O)NC1CCCCCC1` (stereo not given), the Potency entry is “inactive”.

Take `O=C(CC[C@H]1O[C@@H](n2ccc(=O)[nH]c2=O)[C@H](O)[C@@H]1O)N[C@H](Cc1ccccc1)C(=O)NCc1ccco1`: the Potency entry is “inactive”. As to `CC1CN(C(=O)c2cccc(NS(=O)(=O)c3ccc(Br)cc3)c2)CC(C)O1` (stereo not given), the Potency result was “inactive”. For `CC1=C(C(=O)N2CCOCC2)CC(CC(=O)NCC2CCCCC2)C(=O)N1Cc1ccc(F)cc1` (stereo not given), the Potency entry was “inactive”. As to `Fc1ccc(-c2nnc(CSc3nnc(-c4ccc5c(c4)OCO5)o3)o2)cc1`, the Potency entry was “inactive”. For `CC1(C(=O)NS(=O)(=O)c2ccc3ccccc3c2)CCN1C(=O)C1(c2ccc(Cl)cc2)CCC1` (stereo not given) the value was “inactive”. Consider `O=C1N(Cc2ccccc2)c2ccc(Cl)cc2C1(O)c1c[nH]c2ccccc12` (stereo not given), for which the Potency entry was “inactive”. For `CCCn1c(N)c(C(=O)CSc2nnc(Cc3cccs3)n2C2CC2)c(=O)[nH]c1=O` the value was “inactive”; for `O=C(OC12CC3CC(CC(C3)C1)C2)c1ccc(NCc2cc(O)ccc2O)cc1`, 14.6 µM (active); for `COc1ccc(OC)c(Cc2nnc(CCC(=O)NC3CCCC3)o2)c1`, “inactive”. For `Cc1cccc(C)c1NC(=O)CNC(=O)c1ccc(N2CCOCC2)c([N+](=O)[O-])c1` the value was “inactive”; for `Cn1c(C(=O)NCCCN2CCCCC2)cc2sccc21`, “inactive”; for `CCCS(=O)(=O)c1c(Nc2ccccc2C)sc(C(=O)c2ccccc2)c1N`, “inactive”.

On to `Cn1c(=O)n(C)c2cc(/C=N/NC(=O)c3cccc(Br)c3)ccc21`, for which the Potency result is “inactive”. As to `Cc1noc(C)c1NC(=O)N(C)C[C@@H]1Oc2cc(Br)ccc2S(=O)(=O)N([C@@H](C)CO)C[C@H]1C`, the Potency entry is “inactive”. For `Nc1c(C(=O)NCc2ccccc2)nnn1Cc1cccc(Cl)c1` the value was 9.2 µM (active). As to `COc1cc2ccccc2cc1C(=O)Nc1ccc(S(=O)(=O)Nc2cc(C)on2)cc1`, the Potency result was “inactive”.

Take `CCCC(=O)Nc1cc(OCC)c(NC(=O)NC2CCCCC2)cc1OCC`: the Potency entry is “inactive”. `Oc1ccccc1N1CCN(c2ncnc3sc(-c4ccccc4)cc23)CC1`: the Potency entry is “inactive”. For `COc1ccc(CCNC(=O)CCCCn2c(=O)c3ccccc3n(Cc3ccccc3)c2=O)cc1OC` the value was “inactive”; for `O=C(Cn1cc(C(F)(F)F)ccc1=O)N/N=C/c1ccc(Cl)cc1Cl`, “inactive”; for `Cc1ccccc1CS(=O)(=O)CC1(O)CCN(C(=O)c2cccc(C(F)(F)F)c2)CC1`, 14.6 µM (active). For `O=C(Nc1ccc2c(c1)[C@@H]1C[C@@H](CC(=O)N3CCCCC3)O[C@@H](CO)[C@@H]1O2)NC1CCCCC1` the value was “inactive”. With `COc1ccc(NC(C(=O)Nc2cccc(C(C)=O)c2)c2ccccc2)cc1` (stereo not given), the Potency is 4.61 µM (active). On to `COc1ccc(/C=C(/CC(=O)Nc2ccc(C)cc2)c2nc3ccccc3s2)cc1`, for which the Potency result is “inactive”.

As to `CC(=O)Nc1cncc(-c2ccccc2CO)n1`, the Potency entry is “inactive”.

`CCOC(=O)N1CCN(C(=O)c2ccc(S(=O)(=O)Nc3cccc(C(F)(F)F)c3)cc2)CC1`: the Potency entry is “inactive”. In the case of `Cc1ccc(NS(=O)(=O)c2ccc(N/N=C/c3ccccc3OCC(=O)O)c([N+](=O)[O-])c2)c(C)c1`, the Potency result was “inactive”. For `CCC(O)CNc1nc(-n2nc(C)cc2C)nc2sc3c(c12)CC(C)(C)OC3` (stereo not given) the value was 2.59 µM (active); for `COc1ccccc1N1CCN(C(=O)c2cc(=O)c3cc(C)ccc3o2)CC1`, “inactive”. For `CC(=O)Nc1c(-c2ccc(C)cc2)nc2ccc(Cl)cn12` the value was “inactive”; for `CCc1nc2ccccc2c(C(=O)NCc2ccc(OC)cc2)c1C`, “inactive”. Consider `Cc1c(C(=O)NC2CCCCC2)oc2ccccc12`, for which the Potency result was “inactive”. Consider `O=C(NCc1ccc2c(c1)OCO2)c1c(O)nc2sccn2c1=O`, for which the Potency was 8.2 µM (active). For the molecule `Cc1ccc(-c2cnc(C(O)c3cccc(C)c3C)[nH]2)cc1` (stereo not given), the Potency result was “inactive”.

With `COc1ccccc1N1CCN(C(=O)c2c(-c3c(Cl)cccc3Cl)noc2C)CC1`, the Potency result was “inactive”. For `CCCCC[C@@H]1C=C(C(=O)OCC)[C@H](c2ccccc2)N1S(=O)(=O)c1ccc(C)cc1` the value was “inactive”. For `CCCN(Cc1cc2cccc(C)c2[nH]c1=O)S(C)(=O)=O` the value was “inactive”; for `O=C1CCC(C(=O)OCC(=O)Nc2ccc(OC(F)F)cc2)=NN1`, “inactive”; for `C[C@H](CO)N1C[C@H](C)[C@@H](CN(C)C(=O)C2CCCCC2)OCc2cnnn2CCCC1=O`, “inactive”. For `CCN1C(=O)[C@@H]2[C@@H]3CN(S(=O)(=O)c4ccccc4C)[C@@H](c4ccc(Cl)cc4)[C@@H]3C(=O)C[C@@H]2C1=O` the value was “inactive”; for `COc1cccc(NC(=O)CN(C)C(=O)/C=C/c2cc(OC)ccc2OC)c1`, 10.3 µM (active). For the molecule `C[C@]1(C(=O)NCCc2c[nH]c3ccccc23)C=C[C@@H](Cc2ccccc2)N1C(=O)c1ccccc1`, the Potency entry is “inactive”.
